Measurements taken from PubChem BioAssay.
A number with no mark means an inactive call. The source made the active and inactive calls. Rule as the data show it, unless noted: active = inhibition above about 33%; inactive = the rest.

Tests used:
[1] = StAR promoter reporter inhibitors, counter-screen for LRH-1 inverse agonist project, cell-based, luminescence, high throughput (AID 651611; in the data active = inhibition above about 28%); settings: StAR promoter luciferase reporter counterscreen, at 3.6 µM, hits give high values
[2] = molecular target: Nuclear receptor subfamily 5 group A member 2 (Homo sapiens) (UniProt O00482); assay: NR5A2 activity suppression in reporter cells – cell-based, luminescence, confirmation (AID 651613; in the data active = inhibition above about 42%;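 also: HEK293T cells co-transfected with LRH-1 and StAR promoter luciferase reporter; 0% = vehicle wells and 100% = parental cells lacking receptor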); settings: cell-based LRH-1 luciferase reporter, inverse agonism; at 3.6 µM; hits give high values
Chain of Nuclear receptor subfamily 5 group A member 2 (Homo sapiens) (O00482 whole entry, looked up): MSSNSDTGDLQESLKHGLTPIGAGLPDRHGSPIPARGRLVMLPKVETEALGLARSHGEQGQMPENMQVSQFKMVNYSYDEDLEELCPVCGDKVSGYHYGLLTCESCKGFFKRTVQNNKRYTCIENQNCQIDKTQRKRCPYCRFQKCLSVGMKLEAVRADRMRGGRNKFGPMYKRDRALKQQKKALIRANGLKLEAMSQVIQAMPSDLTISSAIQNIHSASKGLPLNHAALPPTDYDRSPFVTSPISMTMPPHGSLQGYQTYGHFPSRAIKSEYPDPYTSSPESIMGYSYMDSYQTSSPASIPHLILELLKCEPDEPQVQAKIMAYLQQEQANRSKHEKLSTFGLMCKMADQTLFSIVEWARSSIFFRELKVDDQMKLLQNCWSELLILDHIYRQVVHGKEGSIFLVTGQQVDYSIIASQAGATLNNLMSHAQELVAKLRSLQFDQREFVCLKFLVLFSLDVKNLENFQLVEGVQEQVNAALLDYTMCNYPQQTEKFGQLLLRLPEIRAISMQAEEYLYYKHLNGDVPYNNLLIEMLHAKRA

[3] = molecular target: Steroidogenic factor 1 (Homo sapiens) (UniProt Q13285); assay: inverse agonism at SF1 nuclear receptor – cell-based, luminescence, high throughput, counter-screen for LRH-1 inverse agonist project (AID 651614; in the data active = inhibition above about 44%;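 also: cells cotransfected with StAR promoter reporter and SF1 expression vector; 0% = vehicle on cells with receptor and 100% = vehicle on cells lacking receptor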); settings: cell-based SF1 luciferase reporter, at 3.6 µM, hits give high values
Chain of Steroidogenic factor 1 (Homo sapiens) (Q13285 whole entry, looked up, the tested form may be a part): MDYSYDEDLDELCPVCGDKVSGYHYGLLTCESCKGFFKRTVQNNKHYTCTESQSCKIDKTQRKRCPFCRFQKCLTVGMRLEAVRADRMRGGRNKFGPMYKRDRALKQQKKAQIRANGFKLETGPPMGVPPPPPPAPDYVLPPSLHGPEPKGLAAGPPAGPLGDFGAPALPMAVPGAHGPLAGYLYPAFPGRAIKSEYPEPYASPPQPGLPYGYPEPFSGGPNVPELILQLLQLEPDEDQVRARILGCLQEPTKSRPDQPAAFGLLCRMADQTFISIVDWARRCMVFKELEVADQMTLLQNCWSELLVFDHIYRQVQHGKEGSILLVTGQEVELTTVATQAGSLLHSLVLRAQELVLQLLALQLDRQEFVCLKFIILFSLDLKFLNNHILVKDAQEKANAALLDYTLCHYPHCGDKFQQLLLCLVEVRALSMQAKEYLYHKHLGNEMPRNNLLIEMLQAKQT

[4] = compounds suppressing VP16-driven luciferase signal – cell-based, luminescence, high throughput, counter-screen for LRH-1 inverse agonist project (AID 651615); settings: Gal4-VP16 luciferase reporter cells, at 3.6 µM, hits give high values

Row | Structure (SMILES) | inhibition [1] | inhibition [2] | inhibition [3] | inhibition [4]
1 | CCOc1ccc(NC(=O)Cn2nc(-c3ccccc3Cl)n(CC)c2=S)cc1 | 1.73% | 60.4% (active) | 54.6% (active) | 2.74%
2 | Cn1c(=O)n(C)c2cc(NC(=O)CCl)ccc21 | 60.5% (active) | 73.4% (active) | 61.5% (active) | -101%
3 | O=C(Cc1cccs1)N/N=C\c1ccc([N+](=O)[O-])s1 | 12.1% | 64.9% (active) | 56.4% (active) | 12.6%
4 | Cc1ccc(-n2nnnc2-c2ccccc2Br)cc1 | 7.41% | 57.2% (active) | 52% (active) | 4.92%
5 | CC1(C)CC(=O)C=C(c2cccs2)C1 | 0.35% | 47.2% (active) | 57.8% (active) | 6.36%
6 | O=C(C[C@H]1CC[C@@H]2[C@H](COC[C@H](O)CN2Cc2cccc(C(F)(F)F)c2)O1)NCCc1ccccc1 | 2.1% | 8.97% | 15.7% | 1.55%
7 | Cc1c(NC(=O)c2cc(-c3cccs3)nc3ccccc23)c(=O)n(-c2ccccc2)n1C | 47% (active) | 33.5% | 18% | 2.7%
8 | Cn1nc(C(C)(C)C)cc1C(=O)NCc1ccc2c(c1)OCO2 | 14.8% | 59.8% (active) | 58.3% (active) | 50.6% (active)
9 | C/C(=N\Nc1nc2ccccc2[nH]1)c1ccccn1 | 71.4% (active) | 83.1% (active) | 73.9% (active) | 2.13%
